These results are taken from the antibiotic and cytotoxicity screens of Wong et al. (2023).

Out of some 39,000 compounds screened, about 3,300 (8.5%) were called active. The list comes from a sample in which actives are over-represented; it also holds similar structures and randomly drawn compounds.

The test concerns HepG2. Description: cytotoxicity call (relative viability < 0.9). Conditions: 10 µM.
Take `C[C@H]1CN([C@@H](C)CO)C(=O)c2cc(NC(=O)C3CCCCC3)ccc2O[C@@H]1CN(C)Cc1ccc(-c2ccccc2)cc1`: the cytotoxicity call is “inactive”.

Take `C[C@@H]1CN([C@@H](C)CO)C(=O)c2cccc(NC(=O)c3ccncc3)c2O[C@@H]1CN(C)S(=O)(=O)c1cn(C)cn1`: the cytotoxicity call was “inactive”.

In the case of `O=S1(=O)[C@@H]2C[C@H]3C=CC2(CN1C1CC1)O3`, the cytotoxicity call is “inactive”. The same measure for `CC(C)NC(=O)Nc1ccc2c(c1)CC(=O)N([C@@H](C)CO)C[C@H](C)[C@@H](CN(C)S(=O)(=O)c1ccc(Cl)cc1)O2`: “inactive”; for `Cn1c(=O)c2c(nc(S(C)(=O)=O)n2C)n(C)c1=O`: “active”. Turning to `c1cc[n+](C[n+]2ccccc2)cc1`, the cytotoxicity call is “inactive”. For the compound `COc1ccc(CN(C)C[C@@H]2Oc3c(NC(=O)c4ccc(-c5nccs5)cc4)cccc3C(=O)N([C@H](C)CO)C[C@@H]2C)cc1`, the cytotoxicity call was “inactive”.

Take `COc1cccc(C#Cc2ccc3c(c2)O[C@@H](CN(C)C(=O)c2ccccn2)[C@@H](C)CN([C@@H](C)CO)S3(=O)=O)c1`: the cytotoxicity call was “inactive”. The result for `O=C(CCCCCCC(=O)Nc1ccc([C@@H]2O[C@H](CSc3nc(-c4ccccc4)c(-c4ccccc4)o3)C[C@H](c3ccccc3)O2)cc1)NO` reads “inactive”; that for `C[C@@H]1CN([C@@H](C)CO)C(=O)Cc2cc(NC(=O)Cc3ccccc3)ccc2O[C@H]1CN(C)Cc1ccc(-c2ccccc2)cc1`, “inactive”. The same measure for `C[C@@H]1CCCCO[C@@H](CN(C)C(=O)Nc2cccc3ccccc23)[C@@H](C)CN([C@H](C)CO)C(=O)c2cc(NC(=O)Nc3ccccc3)ccc2O1`: “inactive”; for `NC(=O)[C@H]1C[C@@H]2C=C[C@H]1C2`: “inactive”. Consider `C[C@H]1CCCCO[C@H](CN(C)C(=O)Nc2ccc(C(F)(F)F)cc2)[C@@H](C)CN([C@@H](C)CO)C(=O)c2cc(NC(=O)Nc3ccc(F)cc3)ccc2O1`, for which the cytotoxicity call was “inactive”. The result for `Cc1ccc(S(=O)(=O)N[C@@H]2CC[C@@H](CCNC(=O)CN3CCOCC3)O[C@@H]2CO)cc1` reads “inactive”; that for `C[C@H]1CN([C@@H](C)CO)C(=O)Cc2cc(NC(=O)Nc3cccc4ccccc34)ccc2O[C@@H]1CN(C)Cc1ccc(-c2ccccc2)cc1`, “inactive”. The result for `COc1ccc(C#Cc2ccc([C@@H]3[C@H](CO)N4CCCCN(S(=O)(=O)c5cn(C)cn5)C[C@@H]34)cc2)cc1` reads “active”; that for `C[C@H]1CN([C@@H](C)CO)C(=O)c2cccc(NS(=O)(=O)c3cn(C)cn3)c2O[C@H]1CN(C)C(=O)Nc1ccc(F)cc1`, “inactive”.
